From PubChem BioAssay (NCATS)
Results filed as inconclusive are left out. Calls of active or inactive are those of the source. Calls come from the whole dose curve; as a rule, active = well fitted inhibition curve with a large enough effect; inconclusive = small, poorly fitted or top-dose-only effect; inactive = no such curve, though single readings can be large or run the other way.
Potency is the fitted concentration of half-maximal effect.

Test: NS1 protein of Zika virus - qHTS assay to identify small molecule inhibitors in human HEK 293 cells (AID 1347053); note: nearly all actives have a fitted effect of over 55% in size;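 for activity change, negative = inhibition: plate controls were infected untreated cells for no effect and uninfected cells for full effect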
Details: HEK293 ZIKV MR766 infection, NS1 TR-FRET, 24 h; series mostly up to 46.1 µM; activity change, negative = inhibition: at the top concentration
Text: National Center for Advancing Translational Sciences [NCATS]
Johns Hopkins University School of Medicine
The non-structural 1 (NS1) protein of zika virus is known to associate with the viral replication complex. This cell-based TR-FRET ZIKV NS-1 assay measures the increased NS-1 protein in human HEK 293 cells after a 24-hour Zika virus infection by a TR-FRET assay readout. A decrease in the Time-resolved fluorescence energy transfer (TR-FRET) signal in this assay by small molecule treatment indicates an inhibitory effect of the small molecule on the expression of Zika virus NS1 correlating with Zika virus replication.
HEK 293 cells were cultured in EMEM (ATCC, Cat. # 30-2003) medium with 10% fetal bovine serum (GE healthcare Life Sciences, Cat. # SH30071.03), and 1% Pen/Strep (Gibco, Cat. # 15140-122). Cells were seeded in the assay plate and incubated at 37 C with 5% CO2 for 20 hours. Compounds were added to cells and incubated for one hour before addition of ZIKV MR766 strain solution to cells (MOI = 0.5). After an incubation at 37 C for 24 hours, the reagent mixture of TR-FRET ZIKV NS1 assay using two anti-ZIKV NS1 antibodies was added to assay plates. The TR-FRET signals in assay plates were measured using an Envision plate reader (PerkinElmer). Data were normalized by using the cell-containing wells without ZIKV as a negative control (0% NS-1) and wells containing ZIKV infected cells as a positive control (100% NS-1 level).
In the case of Cc1cccc(Nc2nc(N[C@@H]3CCCC[C@H]3N)ncc2C(N)=O)c1, the Potency is reported as 23500 nM (active).
In the case of Nc1ccc(-c2ccc3ncc4ccc(=O)n(-c5cccc(C(F)(F)F)c5)c4c3c2)cn1, the Potency is reported as 41.8 nM (active).
With OC1CCC(Nc2ncc3nc(Nc4c(F)cc(F)cc4F)n([C@@H]4CCOC4)c3n2)CC1 (stereo not given in full) the “activity change, negative = inhibition” value was 4.13% (inactive).
In the case of CC1(C)C(N(O)C(=O)Nc2ccc(Cl)cc2)N(c2ccc(Cl)cc2)C(=O)N1CC(=O)NN=CC=Cc1ccc([N+](=O)[O-])o1 (stereo not given), the “activity change, negative = inhibition” value is reported as 2.93% (inactive).
With CC(=O)OCC(=O)[C@@]1(O)CC[C@H]2[C@@H]3CCC4=CC(=O)C=C[C@]4(C)[C@@H]3[C@@H](O)C[C@@]21C the “activity change, negative = inhibition” value was 7.3% (inactive).
For COc1ccc2nc3cc(Cl)ccc3c(Nc3cc(CN4CCCC4)c(O)c(CN4CCCC4)c3)c2n1, the “activity change, negative = inhibition” value was 2.14% (inactive).
In the case of C[C@@H]1CC=CC=CC=CC=C[C@@H](O[C@@H]2O[C@H](C)[C@@H](O)[C@H](N)[C@H]2O)C[C@@H]2O[C@](O)(C[C@@H](O)C[C@@H]3O[C@@H]3C=CC(=O)O1)C[C@H](O)[C@@H]2C(=O)O, the “activity change, negative = inhibition” value is reported as 12% (inactive).
For N#CC(=C1Nc2ccccc2S1)c1ccnc(OCc2ccc(CN3CCOCC3)cc2)n1, the “activity change, negative = inhibition” value was -4.34% (inactive).
In the case of Cc1ccc2c(=O)c3cccc(CC(=O)O)c3oc2c1C, the “activity change, negative = inhibition” value is reported as 4.43% (inactive).
In the case of COc1ccnc(CS(=O)c2nc3ccc(OC(F)F)cc3[nH]2)c1OC (stereo not given), the Potency is reported as “inactive”.
For CC(C)C[C@@H](N)[C@H](O)C(=O)N[C@H](C(=O)N[C@H](C(=O)N[C@@H](CC(=O)O)C(=O)O)C(C)C)C(C)C, the “activity change, negative = inhibition” value was 0.758% (inactive).
With Nc1[nH]nc2nnc(-c3c(-c4ccccc4)nn4ccccc34)cc12 the “activity change, negative = inhibition” value was 51.9% (inactive).
For O=C(NC[C@H](O)CO)c1ccncc1Nc1ccc(I)cc1F, the “activity change, negative = inhibition” value was 0.643% (inactive).
In the case of Cc1ccccc1C(C(=O)NC1CCCCC1)N(C(=O)CNc1ccc(C#N)cc1)c1cccc(F)c1 (stereo not given), the “activity change, negative = inhibition” value is reported as 16.4% (inactive).
With Cc1[nH]c(C=C2C(=O)Nc3ccc(S(=O)(=O)N(C)c4cccc(Cl)c4)cc32)c(C)c1C(=O)N1CCN(C)CC1 the “activity change, negative = inhibition” value was 18.3% (inactive).
With CN1C(=O)C(Cc2c[nH]c3ccccc23)NC1=S (stereo not given) the “activity change, negative = inhibition” value was 1.97% (inactive).
For CC(C)(C)c1nc(-c2cccc(NS(=O)(=O)c3c(F)cccc3F)c2F)c(-c2ccnc(N)n2)s1, the “activity change, negative = inhibition” value was 33.8% (inactive).
In the case of CCCCC(C)(C)[C@H](O)C=C[C@H]1[C@H](O)CC(=O)[C@H]1CC=CCCCC(=O)O, the “activity change, negative = inhibition” value is reported as -2.52% (inactive).
For NCC1CCC(C(=O)O)CC1 (stereo not given), the “activity change, negative = inhibition” value was 4.82% (inactive).
In the case of C[C@@]1(C(=O)Nc2ccc(F)nc2)CCCN1c1nc(Nc2cc(C3CC3)[nH]n2)c2cccn2n1, the “activity change, negative = inhibition” value is reported as 5.54% (inactive).
With CCOC(=O)[C@H]1O[C@H]1C(=O)N[C@@H](CC(C)C)C(=O)NCCC(C)C the “activity change, negative = inhibition” value was 13.5% (inactive).
In the case of NC[C@H]1O[C@H](O[C@@H]2[C@@H](O)[C@@H](O[C@H]3O[C@H](CO)[C@@H](O)[C@H](N)[C@@H]3O)[C@H](N)C[C@@H]2N)[C@H](O)[C@@H](O)[C@H]1O, the “activity change, negative = inhibition” value is reported as 9.57% (inactive).
For CCC[C@H](Nc1nc(-c2ccc(NC(=O)NCC)c(OC)c2)ncc1C)c1cccnc1, the Potency was 9.3 nM (active).
For O=C(c1ccc(C(=O)N2CCC(N3CCCC3)CC2)c(Nc2ccccc2)c1)N1CCC(N2CCCC2)CC1, the “activity change, negative = inhibition” value was 3.28% (inactive).
For C[C@]12CCC3=C4CCC(=O)C=C4CC[C@@H]3[C@H]1CC[C@@]2(O)CC#N, the “activity change, negative = inhibition” value was -23.7% (inactive).
With CC(C)c1onc(-c2c(Cl)cccc2Cl)c1COc1ccc(C=Cc2cccc(C(=O)O)c2)c(Cl)c1 the “activity change, negative = inhibition” value was 7.28% (inactive).
In the case of CC(C)CN(C[C@H](O)[C@H](Cc1ccccc1)NC(=O)O[C@H]1CCOC1)S(=O)(=O)c1ccc(N)cc1, the “activity change, negative = inhibition” value is reported as 4.65% (inactive).
For Cc1ccc(S(=O)(=O)Nc2nc3ccccc3nc2Nc2ccc3nsnc3c2)cc1, the “activity change, negative = inhibition” value was 24% [at 20.1 µM] (inactive).
In the case of Cc1ccccc1C(=O)c1ccc(Nc2ccc(Br)cc2N)cc1Cl, the Potency is reported as 9350 nM (active).
With CNC1[C@H](O)C(O[C@@H]2C(O)C(O[C@H]3O[C@H]([C@@H](C)NC)CC[C@H]3N)[C@@H](N)C[C@H]2N)OC[C@]1(C)O (stereo not given in full) the “activity change, negative = inhibition” value was -1.32% (inactive).
With COC(=O)N1CCN(Cc2cccc(NC(=O)Nc3ccc(C)nc3)c2F)CC1 the “activity change, negative = inhibition” value was 0.552% (inactive).
For CCCCC[C@H](O)C=C[C@H]1[C@H](O)CC(=O)[C@H]1CCCCCCC(=O)O, the “activity change, negative = inhibition” value was -4.81% (inactive).
For CC(C)Oc1cc(Nc2nc(N[C@@H](C)c3ccc(F)cn3)ncc2Cl)[nH]n1, the “activity change, negative = inhibition” value was 3.14% (inactive).
In the case of CC(C)=CCCC(C)=CCCC(C)=CCCC(C)=CCCC(C)=CCCC(C)=CCCC(C)=CCCC(C)=CCCC(C)=CCO, the “activity change, negative = inhibition” value is reported as 1.74% (inactive).
In the case of C[C@@]1(c2cc(-c3cncnc3)c(F)cc2F)CCSC(N)=N1, the “activity change, negative = inhibition” value is reported as -6.05% (inactive).
In the case of CN(C(Cc1ccc(OS(=O)(=O)c2cccc3cnccc23)cc1)C(=O)N1CCN(c2ccccc2)CC1)S(=O)(=O)c1cccc2cnccc12 (stereo not given), the “activity change, negative = inhibition” value is reported as -0.812% (inactive).
For COc1cc(N2CCN(C)CC2)ccc1Nc1nc(N)c(C(=O)c2c(Cl)cccc2Cl)s1, the “activity change, negative = inhibition” value was 8.96% (inactive).
For CC(C)[C@H](O)C(=O)N[C@@H](C)C(=O)N[C@@H]1C(=O)N(C)CCc2ccccc21, the “activity change, negative = inhibition” value was 3.69% (inactive).
For OCCn1cc(-c2ccc3c(c2)CCC3=NO)c(-c2ccncc2)n1, the “activity change, negative = inhibition” value was 2.79% (inactive).
With COc1cc([C@@H]2c3cc4c(cc3[C@@H](O[C@@H]3O[C@@H]5CO[C@@H](C)O[C@@H]5[C@H](O)[C@@H]3O)[C@H]3COC(=O)[C@H]23)OCO4)cc(OC)c1O the Potency was 1180 nM (active).
